This note sets out measurements from PubChem BioAssay AID1511 (Johns Hopkins Ion Channel Center, 2009).

The structures appear in SMILES notation. Among all 310,000 compounds or so, about 1,600 (0.52%) were called active. The entries come from a sample that favours actives as a whole. Unmarked numbers belong to inactive results.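 How the source made its calls: active means activation above the mean of controls blocked by dofetilide plus 5 SD; inactive means the rest.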

Chain of Voltage-gated inwardly rectifying potassium channel KCNH2 (Homo sapiens) (Q12809 whole entry, looked up): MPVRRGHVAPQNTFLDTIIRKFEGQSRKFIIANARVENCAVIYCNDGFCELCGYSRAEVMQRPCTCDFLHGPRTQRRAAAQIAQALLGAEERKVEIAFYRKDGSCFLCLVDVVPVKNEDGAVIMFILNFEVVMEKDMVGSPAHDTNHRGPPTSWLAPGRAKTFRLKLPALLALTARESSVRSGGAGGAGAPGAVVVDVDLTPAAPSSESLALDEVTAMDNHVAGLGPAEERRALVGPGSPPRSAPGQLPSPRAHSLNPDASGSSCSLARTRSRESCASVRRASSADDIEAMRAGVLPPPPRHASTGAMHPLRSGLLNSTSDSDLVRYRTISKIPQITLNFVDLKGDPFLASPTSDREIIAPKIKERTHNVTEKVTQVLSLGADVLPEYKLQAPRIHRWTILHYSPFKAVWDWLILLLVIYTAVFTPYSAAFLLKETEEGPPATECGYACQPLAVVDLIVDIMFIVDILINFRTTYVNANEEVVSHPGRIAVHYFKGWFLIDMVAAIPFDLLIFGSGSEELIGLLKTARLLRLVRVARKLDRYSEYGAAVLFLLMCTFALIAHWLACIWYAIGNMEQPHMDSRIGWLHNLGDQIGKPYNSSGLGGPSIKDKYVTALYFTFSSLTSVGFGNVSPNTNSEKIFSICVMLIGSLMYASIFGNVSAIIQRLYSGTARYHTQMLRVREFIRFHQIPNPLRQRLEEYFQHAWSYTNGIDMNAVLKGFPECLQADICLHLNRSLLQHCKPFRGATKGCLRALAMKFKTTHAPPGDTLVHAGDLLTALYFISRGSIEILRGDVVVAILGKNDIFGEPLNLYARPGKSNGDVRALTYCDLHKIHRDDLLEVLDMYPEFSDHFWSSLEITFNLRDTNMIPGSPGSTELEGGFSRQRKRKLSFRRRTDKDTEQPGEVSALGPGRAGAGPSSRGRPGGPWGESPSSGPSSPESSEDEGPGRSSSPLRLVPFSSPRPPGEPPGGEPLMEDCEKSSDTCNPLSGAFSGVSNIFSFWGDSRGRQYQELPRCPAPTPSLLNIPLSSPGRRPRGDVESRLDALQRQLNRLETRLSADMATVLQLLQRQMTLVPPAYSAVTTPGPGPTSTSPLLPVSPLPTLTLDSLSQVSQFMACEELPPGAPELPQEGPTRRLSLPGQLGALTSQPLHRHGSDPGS

The assay has as its target Voltage-gated inwardly rectifying potassium channel KCNH2 (Homo sapiens) (UniProt Q12809). In words: compounds relieving dofetilide block of hERG – cell-based, CHO-hERG, FluxOR thallium flux, dofetilide IC70, primary screen (AID 1511).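 Further: thallium influx through hERG after potassium depolarization seen as dye fluorescence rise.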 The settings on record: dofetilide IC70 present, at 10 µM, active compounds read high. A general note: Block of hERG is tested as a sign of cardiac risk.
`CCOC(=O)c1c(NC(=S)NC)sc2c1CCCC2`: the activation (rescue from dofetilide block), less the hit threshold is 28.9% (active).

`CC(=O)N1CCc2cc(Br)cc(S(=O)(=O)CCC(=O)Nc3c(C)n(C)n(-c4ccccc4)c3=O)c21`: the activation (rescue from dofetilide block), less the hit threshold was -18%.

For the compound `Cc1ccc(NNC(=O)c2c(F)cccc2Cl)cc1Cl`, the activation (rescue from dofetilide block), less the hit threshold was -7.77%.

Take `CCCNCc1cc(OCC)c(OCC(=O)Nc2ccccc2)cc1Br`: the activation (rescue from dofetilide block), less the hit threshold was -25.3%.

As for `N#Cc1c(N)nc2c(c1N)CC(C(F)(F)F)O2` (configuration not stated), the activation (rescue from dofetilide block), less the hit threshold is -1.93%.

Regarding `O=C(CCn1c(=S)[nH]c2cc3c(cc2c1=O)OCO3)NCc1ccc(Cl)cc1`, the activation (rescue from dofetilide block), less the hit threshold was 4.99% (active).

As to `N/C(=N\OC(=O)CC1CCCCC1)c1ccccc1`, the activation (rescue from dofetilide block), less the hit threshold was -5.76%.

As for `COc1ccc(S(=O)(=O)NCC(c2ccco2)N2CCOCC2)cc1` (configuration not stated), the activation (rescue from dofetilide block), less the hit threshold is -10.9%.

Consider `Cc1cc(Br)ccc1NC(=S)NC1CCCC1`, for which the activation (rescue from dofetilide block), less the hit threshold was -9.68%.

Consider `O=C(NC(=S)NC1CCCCC1)c1ccc(Cl)cc1`, for which the activation (rescue from dofetilide block), less the hit threshold is -1.76%.

Regarding `CCCCCC1CCC(c2nnc(SCC(C)=O)o2)CC1` (configuration not stated), the activation (rescue from dofetilide block), less the hit threshold was 5.95% (active).

In the case of `N#Cc1c(NC(=O)CSc2nc3ccccc3c(=O)n2Cc2ccco2)sc2c1CCCC2`, the activation (rescue from dofetilide block), less the hit threshold was -16.4%.

On to `CC(C)C(C(=O)NCc1ccco1)N(CC1CCCO1)C(=O)CNS(=O)(=O)c1ccc(F)cc1` (configuration not stated), for which the activation (rescue from dofetilide block), less the hit threshold is 0.16%.

Regarding `COc1ccc(/C=C2\SC(=N)N(c3ccc(F)cc3)C2=O)cc1`, the activation (rescue from dofetilide block), less the hit threshold was -2.33%.

Consider `CCCN(CCC)S(=O)(=O)c1ccc(C(=O)NNC(=O)c2cc(OC)c(OC)c(OC)c2)cc1`, for which the activation (rescue from dofetilide block), less the hit threshold was -5.35%.

For the compound `Cc1cc([N+](=O)[O-])ccc1NC(=O)C1CCCO1` (configuration not stated), the activation (rescue from dofetilide block), less the hit threshold was -1.96%.

`CCN(CC)C(=O)CSc1nnc(C2CCCCC2)o1`: the activation (rescue from dofetilide block), less the hit threshold was -6.69%.

Regarding `S=C(Cc1ccc(Cl)cc1)N1CCOCC1`, the activation (rescue from dofetilide block), less the hit threshold is -11.3%.

On to `CCCCNC(=O)CCn1c(=S)[nH]c2cc3c(cc2c1=O)OCO3`, for which the activation (rescue from dofetilide block), less the hit threshold is -6.01%.

Consider `O=C(NNC(=S)NC1CCCCC1)c1ccccc1Cl`, for which the activation (rescue from dofetilide block), less the hit threshold was -19.3%.

As to `CCN(CC)c1ccc(C(=O)c2cnc(/N=C/N(C)C)s2)cc1`, the activation (rescue from dofetilide block), less the hit threshold was -22%.

Consider `O=c1oc2ccccc2cc1-c1cn(-c2ccccc2)c(=S)[nH]1`, for which the activation (rescue from dofetilide block), less the hit threshold was -6.67%.

For `CCOC(=O)c1c(NC(=O)C2(C)Cc3ccccc3C(=O)O2)sc2c1CCCC2` (configuration not stated), the activation (rescue from dofetilide block), less the hit threshold was -5.83%.

As to `CC1(C)Cc2cccc(OCC(N)=O)c2O1`, the activation (rescue from dofetilide block), less the hit threshold was -3.71%.

Regarding `NC(=O)Cc1ccc2c(c1)[nH]c1ccccc12`, the activation (rescue from dofetilide block), less the hit threshold was -8.6%.

Consider `CC(=O)Nc1ccc(NC(=O)CSc2nnnn2C2CCCCC2)cc1`, for which the activation (rescue from dofetilide block), less the hit threshold is -7.91%.

`O=C(COC(=O)c1ccccc1NC(=O)c1ccco1)Nc1ccc2c(c1)OC(F)(F)O2`: the activation (rescue from dofetilide block), less the hit threshold is -13.6%.

On to `CCOC(=O)c1cccc(NC(=O)CN(c2ccc(C)cc2)S(=O)(=O)c2c(C)noc2C)c1`, for which the activation (rescue from dofetilide block), less the hit threshold is -0.14%.

As for `Cc1ccc(NC(=S)NC2CCCC2)cc1`, the activation (rescue from dofetilide block), less the hit threshold is 4.71% (active).

Take `CCOC(=O)CC(=O)CSc1nc(-c2ccccc2)cc(-c2ccc(Cl)cc2)c1C#N`: the activation (rescue from dofetilide block), less the hit threshold is -4.82%.

On to `CC(N=Cc1nc(-c2ccccc2)oc1O)c1ccccc1` (configuration not stated), for which the activation (rescue from dofetilide block), less the hit threshold is -4.74%.

With `Cc1ccc(C)c(C(C)NC(=O)C2CCCO2)c1` (configuration not stated), the activation (rescue from dofetilide block), less the hit threshold was -6.97%.

Turning to `O=C(Cn1c(=O)sc2ccccc21)Nc1nc2c(s1)CCCC2`, the activation (rescue from dofetilide block), less the hit threshold was -3.68%.

Take `CCCCOC(=O)c1ccc(NC(c2ccc(C)cc2)P(=O)(OC)OC)cc1` (configuration not stated): the activation (rescue from dofetilide block), less the hit threshold was -14.4%.

With `CC(C)CNC(=S)NC(=O)c1ccc(Cl)cc1`, the activation (rescue from dofetilide block), less the hit threshold is 7.52% (active).

Consider `CCN1CCN(c2nc(Nc3cccc(F)c3)nc(N)c2[N+](=O)[O-])CC1`, for which the activation (rescue from dofetilide block), less the hit threshold is 1.19%.

Take `CN(C)c1nc(=Nc2cccc(Cl)c2)ss1`: the activation (rescue from dofetilide block), less the hit threshold is 40.5% (active).

`S=c1[nH]c2ccccc2c2ccccc12`: the activation (rescue from dofetilide block), less the hit threshold was 6.26% (active).

With `O=C(CCl)Nc1cccc(CP(=O)(c2ccccc2)c2ccccc2)c1`, the activation (rescue from dofetilide block), less the hit threshold was -8.43%.

Take `O=C(O)c1cccc(N2C(=O)Nc3ccccc3N2O)c1`: the activation (rescue from dofetilide block), less the hit threshold was 5.69% (active).

`Cc1n[nH]c(=O)c2c(NC(=O)COC(=O)c3ncc(Cl)c(Cl)c3Cl)oc(C)c12`: the activation (rescue from dofetilide block), less the hit threshold is -12.6%.

As to `O=c1c2ccccc2ncn1CCCCOc1ccccc1F`, the activation (rescue from dofetilide block), less the hit threshold was -7.18%.

As to `CCc1ccc(NC(=O)C(=O)NNC(=O)c2cccs2)cc1`, the activation (rescue from dofetilide block), less the hit threshold was 46.7% (active).

On to `CSc1ncccc1C(=O)Nc1nc2ccc(F)cc2s1`, for which the activation (rescue from dofetilide block), less the hit threshold was -5.7%.

`COc1ccc(Cl)cc1C(=O)NNC(=S)NC(=O)/C=C/c1ccco1`: the activation (rescue from dofetilide block), less the hit threshold is 34.2% (active).

`Cn1c(SCC(=O)N2CCOCC2)nnc1-c1ccc2ncccc2c1`: the activation (rescue from dofetilide block), less the hit threshold is -4.81%.

`COc1ccc2c(c1)OC(O)(C(F)(F)C(F)F)CC2=O` (configuration not stated): the activation (rescue from dofetilide block), less the hit threshold was -2.37%.

As to `O=C1CCCc2c1nc(-c1cccc(Cl)c1)n2O`, the activation (rescue from dofetilide block), less the hit threshold is -10.5%.

Consider `CCOC(=O)c1sc(=S)n2c1[nH]c(=O)c1ccc(C(=O)OC)cc12`, for which the activation (rescue from dofetilide block), less the hit threshold was 77.9% (active).

As for `CCOC(=O)N1CCC(NC(=O)c2ccc3nc(N4CCOCC4)sc3c2)CC1`, the activation (rescue from dofetilide block), less the hit threshold is -5.7%.

`Cc1cccc(NC(=O)Cc2ccc(Br)cc2)n1`: the activation (rescue from dofetilide block), less the hit threshold was -12.3%.

In the case of `O=C(Nc1ccc(OCC(=O)N2CCOCC2)cc1)c1cc(F)c(F)cc1Cl`, the activation (rescue from dofetilide block), less the hit threshold was -9.32%.

On to `CCOc1cc(CNn2c(C)nnc2SCC(=O)NC(C)(C)C)ccc1OCC(=O)NC(C)(C)C`, for which the activation (rescue from dofetilide block), less the hit threshold was -9.51%.

Turning to `COc1cc(Br)cc(/C=N/c2ncn[nH]2)c1O`, the activation (rescue from dofetilide block), less the hit threshold was -7.59%.

Turning to `CCN1CCN(C(=O)c2ccc(CN(c3ccc(C)c(C)c3)S(C)(=O)=O)cc2)CC1`, the activation (rescue from dofetilide block), less the hit threshold was -6.12%.

Consider `COCCCNC(=O)[C@H]1N2C(=O)c3ccccc3C2SC1(C)C` (some centres not stated), for which the activation (rescue from dofetilide block), less the hit threshold was -7.64%.

Consider `Cc1cc(NC(=O)CSc2nc3cc(Cl)ccc3c(=O)n2Cc2ccco2)no1`, for which the activation (rescue from dofetilide block), less the hit threshold is 6.67% (active).

For `CCOC(=O)c1c(C)oc2cc(Sc3ccccc3)c(O)c(O)c12`, the activation (rescue from dofetilide block), less the hit threshold is -5.84%.

Regarding `CC(C)C(=O)Nc1ccc(C(=O)NNC(=O)c2cccs2)cc1`, the activation (rescue from dofetilide block), less the hit threshold was -4.59%.

As for `O=C(OCC(=O)N1CCN(C(=O)c2ccco2)CC1)c1cccc(O)c1`, the activation (rescue from dofetilide block), less the hit threshold was -4%.

On to `Cc1ccc(S(=O)(=O)N(CC(=O)NCc2ccco2)c2ccccc2C)cc1`, for which the activation (rescue from dofetilide block), less the hit threshold was -7.72%.

In the case of `CCCCCN1CC(O)=C(c2nc(-c3ccc(Cl)cc3)cs2)C1=N`, the activation (rescue from dofetilide block), less the hit threshold is -8.57%.
